The record followed here is PubChem BioAssay (Tox21).

Results filed as inconclusive are left out. A number with no mark means an inactive call. Calls of active or inactive are those of the source. The call rests on the fitted dose curve; in most records, active means well fitted activation curve with a large enough effect in the repeat runs; inconclusive means weak or mixed curves; inactive means no such curve, though single readings can be large or run the other way.
On the % scale 0 is the no-effect control and ±100 the full control effect; potency means the concentration at half of the fitted maximal effect.

The nature of the experiment: qHTS assay to identify small molecule agonists of the estrogen related receptor signaling pathway with the pleiotropic PPARgamma coactivator (PGC) (AID 1224823). As to conditions: ERR/PGC reporter cell line, luciferase agonist mode; series mostly up to 46.1 µM; activation: at the top concentration. An excerpt:
National Center for Advancing Translational Sciences [NCATS]
NIH Chemical Genomics Center [NCGC]
U.S. Environmental Protection Agency [EPA]
National Institutes of Environmental Health Sciences [NIEHS]
National Toxicology Program [NTP]
Estrogen related receptors (ERRs), the first orphan nuclear receptors discovered, play an important role in the control of cellular energy metabolism. ERRs are required for high-energy production in response to the environmental challenges. The pleiotropic PPARgamma coactivator (PGC) is a major partner of ERR and a key regulator in energy homeostasis. Together they have been implicated in the etiology of metabolic disorders such as Type 2 diabetes and metabolic syndrome. ERR-alpha was also identified as an adverse marker for breast cancer progression; ERR-alpha-positive tumors have a poor prognosis. To screen and to identify environmental compounds that perturb the PGC/ERR signaling pathways could provide valuable information for potential therapeutic or preventive measures in the treatment of metabolic disease. For identifying PGC/ERR agonists, PGC/ERR cell line (provided by NTP) has been used to screen LOPAC library.
The PGC/ERR cells were dispensed at 2,000 cells/5 ul/well in 1536-well white plates using a Multidrop dispenser. After the assay plates were incubated at a 37 C/5% CO2 incubator for 6 hours, 23 nL of compounds dissolved in DMSO, positive and negative controls or DMSO only was transferred to the assay plate by a pin tool. The plates were incubated at 37 C for 18 hours. 4 ul/well of One-Glo reagent was added into the assay plates using a Flying Reagent Dispenser. After 30 min incubation at room temperature, the luminescence intensity in the plates was measured using a ViewLux plate reader.
Turning to `O=C(O)Cc1c[nH]c2ccc(O)cc12`, the “activation” value is -5.09%.
For `CN(C)S(=O)(=O)c1ccc2c(c1)/C(=C/c1cc3c([nH]1)CCCC3)C(=O)N2`, the Potency is 23700 nM (active).
In the case of `C[C@](Cc1ccc(O)c(O)c1)(NN)C(=O)O`, the “activation” value was 0.688%.
On the same count and under the same terms, under `N[C@@H](CS(=O)O)C(=O)O` stands 1.86%; under `c1ccc(CN2CCC3(CCCc4ccccc43)CC2)cc1`, -7.28%; under `CN(CCCOc1ccc(Cc2ccccc2)cc1)CCC(=O)O`, -3.76%.
On the same count and under the same terms, under `Cn1ccnc1` stands 1.61%; under `Nc1ccc(N2C(=O)c3ccccc3C2=O)c(Cl)c1`, -6.45%.
Consider `N#CC(C#N)=C(N)/C(C#N)=C/c1ccc(O)cc1`, for which the “activation” value is -2.04%.
For `O=c1c(O)c(-c2cc(O)c(O)c(O)c2)oc2cc(O)cc(O)c12`, the “activation” value was -1.58%.
For the compound `COc1ccccc1N1CCN(CCCCN2C(=O)c3ccccc3C2=O)CC1`, the “activation” value was 1.46%.
On to `CNc1ncnc2c1ncn2[C@H]1C[C@H](OP(=O)(O)O)[C@@H](COP(=O)(O)O)O1`, for which the “activation” value was 2.68%.
On to `NC(N)=NCc1cccc(I)c1`, for which the “activation” value was -13.9%.
With `CCC(NC(C)C)C(O)c1ccc(O)c(O)c1` (stereo not given), the “activation” value is 17%.
Take `CCCCCCCCCCCCCCCC(=O)OC(CC(=O)O)C[N+](C)(C)C` (stereo not given): the “activation” value is 12.2%.
For the compound `C[C@@H]1C(=O)NC2=Nc3cccc(Cl)c3CN21`, the “activation” value was 1.33%.
On the same count and under the same terms, for `Oc1cc2c(c(Cl)c1O)CCNCC2c1ccccc1` (stereo not given) the value was -18.3%; for `Cn1cc(C(=O)OCC2CCN(CCNS(C)(=O)=O)CC2)c2ccccc21`, 2.02%.
For the compound `Cc1nc(N=Nc2ccc(C(=O)O)cc2)c(COP(=O)(O)O)c(C=O)c1O`, the “activation” value was -5.11%.
Consider `CN(C)C(=O)[C@H](O)[C@H](Cc1ccccc1)NC(=O)c1cc2cc(Cl)ccc2[nH]1`, for which the “activation” value was 1.83%.
On to `NC[C@H]1O[C@@H](n2cnc3c(N)ncnc32)[C@H](O)[C@@H]1O`, for which the “activation” value was 9.99%.
For the compound `CN=c1nc(-c2ccccc2)n(-c2ccccc2)s1`, the “activation” value is -29.5%.
The same measure, in the same setting: for `Cc1cccc(-c2[nH]ncc2-c2ccc3ncccc3n2)n1` the value was -15.9%; for `CCSC(=N)N`, -1.88%.
On to `N[C@@H](Cc1cnc[nH]1)C(=O)O`, for which the “activation” value was -7.41%.
Same read-out and setting: under `CCCC(=O)c1cc(O)c(O)cc1O` stands -9.99% [at 92.2 µM].
Same read-out and setting: for `NC(N)=NCCCCN=C(N)N` the value was 4.59%; for `CN[C@H](CC(=O)O)C(=O)O`, -0.612%; for `c1ccc(C(NCc2cccnc2)(c2ccccc2)c2ccccc2)cc1`, -20.2%.
Same read-out and setting: for `O=c1cc(O)cc(/C=C/c2ccc(O)c(O)c2)o1` the value was -3.94%.
As to `O=C(O)c1cc2cc(F)ccc2[nH]1`, the “activation” value was 6.75%.
Still for that read-out and setting: under `CCN1C(=O)C=CC1=O` stands 8.07%; under `CCCn1c(=O)c2[nH]c(C3CCCC3)nc2n(CCC)c1=O`, 3.05%.
For the compound `CNC(=O)[C@H]1O[C@@H](n2cnc3c(NCc4cccc(I)c4)ncnc32)[C@H](O)C1O` (stereo not given in full), the Potency is 944 nM (active).
`NCC(O)C1CCCCCCC1` (stereo not given): the “activation” value was 3.66%.
For `Cc1nc(N=Nc2cc(S(=O)(=O)O)c3cc([N+](=O)[O-])cc(S(=O)(=O)O)c3c2)c(COP(=O)(O)O)c(C=O)c1O`, the “activation” value is -5.29%.
Still for that read-out and setting: under `CC(/C=C/c1cccc(Oc2ccc(F)cc2)c1)N(O)C(N)=O` (stereo not given) stands 10.9%; under `CCNc1nc2c(ncn2[C@H]2C[C@H](O)[C@@H](CO)O2)c(=O)[nH]1`, 3.73%.
On to `CCN(CC)CCOc1ccc(Nc2ncc3cc(-c4c(Cl)cccc4Cl)c(=O)n(C)c3n2)cc1`, for which the Potency is 90.8 nM (active).
For `C=CCn1c(=O)c2c(nc(-c3ccc(S(=O)(=O)O)cc3)n2C)n(C)c1=O`, the “activation” value is -9.75%.
